Our source for the growth values is PubChem BioAssay (NCI).

The panel holds about 83,000 compounds, 20% with a hit somewhere; the sample as a whole holds those more often.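 Method: cells in 96-well plates; compound added at one concentration; 48 h incubation; percent growth measured; values under 10 scored active.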 A number with no mark means an inactive call. The source made the active and inactive calls.

The assay concerns MDA-MB-468 breast. Kind of assay: NCI-60 one-dose screen, 48 h (100 = growth as untreated, 0 = no growth, -100 = all killed). The settings on record: 10 µM unless noted.
For the compound `CC(=O)N1N=C(c2ccc3c(c2)OCO3)CC1c1c(C)nn(-c2ccccc2)c1N(C)Cc1ccccc1` (centres undefined), the growth is 61.5%.
For `O=C1c2cccc3c([N+](=O)[O-])ccc(c23)C(=O)N1CCCCl`, the growth is -62.2% [100 µM] (active).
`O=C(N/N=C/c1c(Cl)cccc1Cl)c1ccccc1Nc1ccnc(C(F)(F)F)c1`: the growth is 53.5%.
The figure for `O=C(Cn1nnc2ccccc21)N/N=C/c1ccccc1F` is 90.8%; for `N#Cc1nc(-c2cccc(Br)c2)cc(-c2ccc(Nc3nc(N4CCCCC4)nc(N4CCCCC4)n3)cc2)c1N` it is -26.3% (active).
Take `Cc1nc(C)c(C)nc1C`: the growth is 106%.
In the case of `CN(C)CC(C)(C)C(=O)/C=C/c1ccccc1`, the growth is -49% [25 µM] (active).
Regarding `Cc1ccc(C2CC3c4ccccc4C2C2CCCCN32)cc1` (centres undefined), the growth was -0.132% (active).
With `O=C(/C=C/c1ccccc1)c1c[nH]c2ccccc2c1=O`, the growth was -52.7% (active).
As to `CCNc1nc(-c2ccc(Cl)c(OC)c2)c(-c2ccnc(NCCCNS(=O)(=O)c3ccc(Cl)cc3)n2)s1`, the growth was 63.3%.
The value for `Cn1cc(C2=C(c3cccc4ccccc34)C(=O)NC2=O)c2cc(Br)ccc21` was 87.2%.
Regarding `O=C1C=CC(=O)N1c1ccc2c(c1)Cc1cc(F)ccc1-2`, the growth was 92.6%.
The value for `COC(CCP(=O)(c1ccccc1)c1ccccc1)(C(=O)c1ccccc1)c1ccccc1` (centres undefined) was 54.7%; that for `CCOP(=O)(OCC)OC[C@]12CCC(C)(C)C[C@H]1C1=CC[C@@H]3[C@@]4(C)C/C(=C\c5cccnc5)[C@H](OP(=O)(OCC)OCC)C(C)(C)[C@@H]4CC[C@@]3(C)[C@]1(C)CC2` was -0.445% (active).
